About 83,000 compounds went through this panel and 20% of them were active in at least one assay; those are over-represented in the sample as a whole.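 Negative percent growth values reflect cell death: -40 means 40% of the cells present at the start died, and -100 means all died.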 Calls of active or inactive are those of the source. How the source made its calls: active means growth percent below 10; inactive means the rest.

This note sets out measurements from PubChem BioAssay (NCI).

The assay relates to HL-60(TB) leukemia. Briefly: NCI-60 one-dose screen, 48 h (100 = growth as untreated, 0 = no growth, -100 = all killed). Particulars: 10 µM unless noted.
For `COc1ccc(C2=Nc3c(N)ncnc3NC(c3ccc4c(c3)OCO4)C2)cc1` (stereo not given), the growth was 124% (inactive).

Consider `CC(C)=NNc1ncnc2c1ncn2C1OC(CO)C(O)C1O` (stereo not given), for which the growth is 6.58% (active).

`Cc1ccc(C2(C)NC(=O)N(CC(=O)Nc3cccc(C)c3)C2=O)cc1` (stereo not given): the growth was 103% (inactive).

As for `Cc1c(C(=O)Nc2ccccc2F)sc2c(=O)[nH]cnc12`, the growth was 83.2% (inactive).

Turning to `Nc1nc(=S)ss1`, the growth is 87.8% (inactive).

As to `CN1CCN(C(=O)C(C)(C)c2ccc(C(=O)Nc3cn4cc(-c5ccncc5)ccc4n3)cc2)CC1`, the growth was 7.51% (active).

With `COc1cc(-c2nc(SCCC(C)C)nc(N3CCOCC3)c2C#N)cc(OC)c1OC`, the growth is 95.2% (inactive).

In the case of `Cc1ccc2oc(=O)cc(C3C(C#N)=C(N)Oc4c3ccc3ccccc43)c2c1` (stereo not given), the growth was 53.1% (inactive).

Consider `O=C(Cc1ccc(/C=C/C(=O)c2ncc[nH]2)cc1)Nc1cc(F)c(F)c(F)c1`, for which the growth is 7.25% (active).

In the case of `O=C1c2ccccc2-c2ccccc2C1(Cl)Cl`, the growth is -39.6% (active).

In the case of `Fc1cnccc1-c1nc2ccc3[nH]ncc3c2c2c1CCCC2`, the growth is 16.9% (inactive).

Take `COc1cc2c(cc1O)CC[C@@H]1[C@@H]2CC[C@]2(C)[C@@H](NCCN(C)C)CC[C@@H]12`: the growth is -67.7% (active).

Regarding `Cn1cc(C(=O)c2nc(-c3c[nH]c4ccc(Br)cc34)no2)c2cc(F)ccc21`, the growth was 94.7% (inactive).

Regarding `Cn1ccnc1C(=O)/C=C/c1ccc(CC(=O)Nc2ccc(F)cc2)cc1`, the growth is 18.8% (inactive).

Take `O=C(O)/C=C/C(=O)Nc1cccc(Cn2nnc3cc(Cl)c(Cl)cc32)c1`: the growth is 112% (inactive).

Consider `COc1ccc(Nc2ncccc2NC(=O)c2cn(Cc3cccc(Oc4ccccc4)c3)nn2)cc1OC`, for which the growth was 55.8% (inactive).

For the compound `O=C(O)c1ccc(-n2cc(/C=N/Nc3ccc(F)cc3)c(-c3cccc(C(F)(F)F)c3)n2)cc1`, the growth is 34.3% (inactive).

For the compound `CCOc1ccc([C@@H]2[C@@H](Oc3ccccc3)C(=O)N2c2cc(OC)c(OC)c(OC)c2)cc1`, the growth is -36% (active).

With `CC1=NN(C(=O)c2nn(-c3ccc(Cl)cc3)cc2O)C(=O)C1`, the growth is 5.71% (active).

Take `COC(=O)c1[nH]cnc1/N=N/N(C)CCO`: the growth was 86.5% (inactive).

Take `CC(C)(C)CC(C)(C)c1ccc(OCCOCC[N+](C)(C)Cc2ccccc2)cc1`: the growth is -63.5% (active).

Turning to `CCCC/C=N/NC(=S)NCc1ccccc1`, the growth is 105% (inactive).

`CCN(CCCCCCN1CC(=O)N(CCCCCCN(CC)Cc2ccccc2OC)CC1=O)Cc1ccccc1OC`: the growth was 60.6% (inactive).

In the case of `Cc1cc(-c2nc3ccccc3s2)ccc1NC(=O)COc1ccc(Cl)cc1`, the growth is 99.1% (inactive).

As to `Cc1onc(-c2c(F)cccc2Cl)c1-c1ncc(-c2ccc(Cl)cc2)o1`, the growth was 36.4% (inactive).

Take `COc1ccc(C/C(C)=C(/c2ccc(OCCN(C)C)cc2)c2ccc(OC(=O)NCc3ccccc3)cc2)cc1`: the growth is 45.1% (inactive).

For the compound `O=C(Nc1ccc(F)cc1)Nc1ccc(Br)c(C(F)(F)F)c1`, the growth is -41.9% (active).

Turning to `COc1ccc2cc(-c3ccc(C(=O)NN)c(C)n3)ccc2c1`, the growth was 104% (inactive).

`CCc1ccc2c(c1)N(CCO)C1=C(C(=O)OC1)C2c1cccc(Br)c1` (stereo not given): the growth was -9.76% (active).

On to `c1cc2cccc3c4cccc5cccc(c(c1)c23)c54`, for which the growth was 109% (inactive).

Consider `[2H]C1([2H])NC([2H])([2H])C([2H])([2H])N(c2ccc(Nc3ncc4cc(C(=O)N(C)C)n(C5CCCC5)c4n3)nc2)C1([2H])[2H]`, for which the growth is 22.7% (inactive).

Take `COc1cccc(C(=O)NC(c2ccc(C)cc2)c2cc(Cl)c3cccnc3c2O)c1` (stereo not given): the growth was 4.15% (active).

With `C(=N\Nc1nnc2n1N=C(c1ccccc1)CS2)/c1ccc(OCc2ccccc2)cc1`, the growth is 97.6% (inactive).

For `CCCCC(O)(c1ccc(Cl)cc1)C(CN1CCOCC1)c1ccc(Cl)cc1` (stereo not given), the growth is 53.6% (inactive).

For the compound `CC12O[C@H](C[C@@H](OC(=O)CCC(=O)O)[C@H]1O)n1c3ccccc3c3c4c(c5c6ccccc6n2c5c31)C(=O)NC4=O`, the growth was 66.7% (inactive).

With `COc1ccccc1Nc1nc(-c2cc3cccc(C(F)(F)F)c3oc2=O)cs1`, the growth was -5.62% (active).

For `COc1ccc2c(c1)O/C(=C\c1ncc([N+](=O)[O-])n1C)C2=O`, the growth is -3.86% (active).

Consider `CCCCCCCC(=O)Nc1nc2[nH]c(CN3CCN(Cc4cccc(I)c4)CC3)c(CN3CCN(Cc4cccc(I)c4)CC3)c2c(=O)[nH]1`, for which the growth is -49.3% (active).

In the case of `Nc1ccc(S(=O)(=O)Nc2cc(I)cc(I)c2)cc1`, the growth was -75% (active).

In the case of `COC(=O)C(Cc1cnc[nH]1)N1CC(=O)N2[C@@H](c3ccccc3)SC[C@H]2C1=O` (stereo not given in full), the growth was 90.3% (inactive).
